# Experimental data taken from PubChem BioAssay (NCATS).
# Results filed as inconclusive are left out. Where a call stands in place of a potency, no number is given. Values without a mark were called inactive. Active and inactive are the calls of the source. Unless noted, the call rests on the fitted dose curve; in most records, active means well fitted curve in the direction sought with a large enough effect; inconclusive means small, poorly fitted or top-dose-only effect, or another doubt; inactive means no such curve, though single readings can be large; an effect the other way counts as inactive or inconclusive.
# What was measured:
# [1] = molecular target: Rap guanine nucleotide exchange factor 3 (Homo sapiens) (UniProt O95398); assay: Confirmatory qHTS for antagonist of cAMP-regulated guanine nucleotide exchange factor 3 (EPAC1) (AID 1645880); further: nearly all actives have a fitted effect of over 55% in size
# Rap guanine nucleotide exchange factor 3 (Homo sapiens), sequence (O95398 whole entry, looked up): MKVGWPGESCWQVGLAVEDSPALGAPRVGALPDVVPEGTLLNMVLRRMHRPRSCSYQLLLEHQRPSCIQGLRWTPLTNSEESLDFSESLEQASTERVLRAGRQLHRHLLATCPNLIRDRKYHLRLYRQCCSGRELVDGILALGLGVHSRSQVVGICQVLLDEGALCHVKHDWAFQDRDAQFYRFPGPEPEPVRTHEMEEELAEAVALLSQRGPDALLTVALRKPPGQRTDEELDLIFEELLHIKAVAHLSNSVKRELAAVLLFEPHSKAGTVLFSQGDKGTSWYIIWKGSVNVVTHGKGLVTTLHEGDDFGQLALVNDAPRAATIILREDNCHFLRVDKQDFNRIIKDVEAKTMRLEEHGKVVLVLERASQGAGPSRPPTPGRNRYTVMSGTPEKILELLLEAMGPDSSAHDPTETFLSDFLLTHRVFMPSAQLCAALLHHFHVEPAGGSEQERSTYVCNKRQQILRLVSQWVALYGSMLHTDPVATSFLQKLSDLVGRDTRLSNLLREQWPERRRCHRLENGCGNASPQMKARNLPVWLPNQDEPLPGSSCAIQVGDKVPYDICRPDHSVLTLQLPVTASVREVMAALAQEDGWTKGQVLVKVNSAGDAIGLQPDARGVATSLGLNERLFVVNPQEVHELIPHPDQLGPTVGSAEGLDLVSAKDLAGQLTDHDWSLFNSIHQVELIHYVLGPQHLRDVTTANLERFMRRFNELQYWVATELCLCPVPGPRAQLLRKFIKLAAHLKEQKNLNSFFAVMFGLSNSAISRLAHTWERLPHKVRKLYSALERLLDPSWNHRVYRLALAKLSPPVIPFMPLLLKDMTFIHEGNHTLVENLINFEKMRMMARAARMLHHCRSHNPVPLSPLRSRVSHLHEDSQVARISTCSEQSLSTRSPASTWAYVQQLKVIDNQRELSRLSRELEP
# Method in brief: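 Nucleotide exchange uses 100 nM EPAC1, 250 nM RAP1B-BODIPY-GDP and 50 uM GDP, with compounds in a concentration-titration series. After 5 min at room temperature, fluorescence (480 nm ex/540 nm em) is read every 5 min for 30 min. Data are normalized to control ATA and DMSO.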
# [2] = molecular target: Rap guanine nucleotide exchange factor 3 (Homo sapiens) (UniProt O95398); assay: Confirmatory qHTS for agonist of cAMP-regulated guanine nucleotide exchange factor 3 (EPAC1) (AID 1645881);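 further: EPAC1 catalysed release of BODIPY-GDP from Rap1B seen as fluorescence loss; nearly all actives have a fitted effect of over 75% in size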
# [3] = molecular target: Rap guanine nucleotide exchange factor 4 (Homo sapiens) (UniProt Q8WZA2); assay: Confirmatory qHTS for agonist of cAMP-regulated guanine nucleotide exchange factor 4 (EPAC2) (AID 1645884);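 further: nucleotide exchange releases bodipy-GDP from Rap1 and this lowers its fluorescence; nearly all actives have a fitted effect of over 65% in size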
# Rap guanine nucleotide exchange factor 4 (Homo sapiens), sequence (Q8WZA2 whole entry, looked up): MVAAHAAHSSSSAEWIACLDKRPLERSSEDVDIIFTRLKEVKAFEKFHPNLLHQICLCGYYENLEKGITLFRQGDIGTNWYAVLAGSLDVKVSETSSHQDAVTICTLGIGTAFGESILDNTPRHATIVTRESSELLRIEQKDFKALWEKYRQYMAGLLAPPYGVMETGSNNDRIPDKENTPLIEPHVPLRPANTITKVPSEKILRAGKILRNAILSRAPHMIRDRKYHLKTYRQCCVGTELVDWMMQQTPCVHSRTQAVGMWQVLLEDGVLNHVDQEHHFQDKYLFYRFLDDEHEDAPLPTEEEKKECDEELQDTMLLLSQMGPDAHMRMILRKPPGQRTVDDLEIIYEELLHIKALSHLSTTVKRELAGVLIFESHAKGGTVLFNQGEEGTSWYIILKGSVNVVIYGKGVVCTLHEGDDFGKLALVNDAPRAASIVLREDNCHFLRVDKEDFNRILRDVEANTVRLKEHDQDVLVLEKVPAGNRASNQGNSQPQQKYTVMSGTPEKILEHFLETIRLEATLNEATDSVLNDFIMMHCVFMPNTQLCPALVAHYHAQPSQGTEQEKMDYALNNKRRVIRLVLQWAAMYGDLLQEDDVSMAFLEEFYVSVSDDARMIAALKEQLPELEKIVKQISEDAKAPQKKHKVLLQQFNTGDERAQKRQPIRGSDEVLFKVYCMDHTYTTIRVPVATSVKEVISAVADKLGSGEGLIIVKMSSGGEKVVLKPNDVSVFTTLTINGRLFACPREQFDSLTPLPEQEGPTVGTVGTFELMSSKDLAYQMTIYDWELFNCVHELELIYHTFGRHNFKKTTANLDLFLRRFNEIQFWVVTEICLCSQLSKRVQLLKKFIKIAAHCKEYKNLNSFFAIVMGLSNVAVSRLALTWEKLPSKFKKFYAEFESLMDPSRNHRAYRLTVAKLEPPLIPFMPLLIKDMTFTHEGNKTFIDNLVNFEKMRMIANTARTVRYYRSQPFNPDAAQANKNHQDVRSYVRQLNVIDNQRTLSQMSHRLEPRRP
# [4] = molecular target: Rap guanine nucleotide exchange factor 4 (Homo sapiens) (UniProt Q8WZA2); assay: Confirmatory qHTS for antagonist of cAMP-regulated guanine nucleotide exchange factor 4 (EPAC2) (AID 1645885); further: nearly all actives have a fitted effect of over 25% in size; further: potency means the concentration at half of the fitted maximal effect
# [5] = molecular target: Rap guanine nucleotide exchange factor 3 (Homo sapiens) (UniProt O95398); assay: Counterscreen qHTS for antagonist of cAMP-regulated guanine nucleotide exchange factor 3 (EPAC1) (AID 1645888);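 further: fluorescence loss as bound BODIPY-GDP is released from Rap1B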
# Method in brief: (§1)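 Measured: fluorescence of BODIPY-GDP bound to Rap1B, which falls as exchange proceeds. Conditions include 50 uM competing GDP, 5 and 30 min reads, and a later cAMP challenge for antagonist detection.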
# [6] = NCATS anti-infectives library activity on HEK293 viability as a counter-qHTS vs the C. elegans viability qHTS (AID 1745854);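 further: HEK293 cells exposed to compounds for 24 hr before the viability read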
# Method in brief: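 HEK293 cells (1,500/well) exposed 24 hr at 37C to 1:5 titrations, up to 41.7 uM final; counter-screen to a C. elegans viability qHTS. Viability by CellTiter-Glo luminescence after 10 min at room temperature; digitonin as control.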
# [7] = molecular target: Rap guanine nucleotide exchange factor 3 (Homo sapiens) (UniProt O95398); assay: Counterscreen qHTS for agonist of cAMP-regulated guanine nucleotide exchange factor 3 (EPAC1) (AID 1645889); further: nearly all actives have a fitted effect of over 40% in size
# Method in brief: as §1
# [8] = Viability counterscreen for antagonist of constitutive androstane receptor (CAR) against the NCATS DSHEA and TCM libraries (AID 1794837);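 further: compound exposure lasted 24 h before viability reading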
# Method in brief: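 Viability was measured by CellTiter-Fluor fluorescence (405/540 nm, 1 hr) in HepG2-CYP2B6-hCAR cells. Cells were co-treated 24 hr with 48 uM CITCO (final), antagonist mode, and test substances.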
# [9] = Viability counterscreen for agonist of constitutive androstane receptor (CAR) against the NCATS DSHEA and TCM libraries (AID 1794838);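 further: HepG2 cells with CYP2B6 reporter and hCAR plus 0.75 µM PK11195 antagonist; cells exposed to compound for 24 h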
# Method in brief: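 Cell viability, from CellTiter-Fluor fluorescence (405/540 nm), was scored after a 24 h, 37C exposure of HepG2 cells carrying CYP2B6 reporter and hCAR to test substances in presence of 0.75 uM PK11195.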
# [10] = NCATS anti-infectives library activity on the primary C. elegans qHTS viability assay (AID 1745855; calls by dose curve)
# Method in brief: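 Viability read-out is GFP fluorescence of PE254-GFP-FLuc C. elegans, measured by laser cytometry (488 nm) at day 0, 3 and 7. Ten L1 worms per well were incubated 7 days at 21 °C with compounds and bacterial capsules in S medium.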
smiles,measurement,setting,value
COc1cc(NCCCC(C)N)c2ncccc2c1 (configuration not stated),outcome,[1],inactive
same,outcome,[2],inactive
same,outcome,[3],inactive
same,Potency,[4],inactive
same,outcome,[5],inactive
C=CC(C)(O)CC/C=C(\C)CCC=C(C)C (configuration not stated),outcome,[2],inactive
same,outcome,[3],inactive
same,Potency,[4],44.1 µM (active)
Nc1nc(=O)n([C@@H]2CS[C@H](CO)O2)cc1F,outcome,[6],inactive
NCCCC[C@H](N)C(=O)O,"activity change, negative = cytotoxicity",[6],-19.5% [at 0.334 µM]
C=C1[C@H](CO)[C@@H](O)C[C@@H]1n1cnc2c(=O)[nH]c(N)nc21,outcome,[6],inactive
CCCCC(=O)O[C@H]1CC[C@H]2[C@@H]3CCc4cc(O)ccc4[C@H]3CC[C@]12C,outcome,[1],inactive
same,outcome,[2],inactive
same,outcome,[3],inactive
same,Potency,[4],inactive
Oc1ccc(/C=C/c2cc(O)cc(O)c2)cc1,outcome,[1],inactive
same,outcome,[2],inactive
same,outcome,[3],inactive
same,outcome,[5],inactive
same,outcome,[7],inactive
same,outcome,[6],inactive
same,outcome,[8],inactive
same,outcome,[9],inactive
CCCC(CCC)C(=O)OC1C[C@H]2CC[C@@H](C1)[N+]2(C)C (some centres not stated),outcome,[6],inactive
CSc1nc2cc(Oc3cccc(Cl)c3Cl)c(Cl)cc2[nH]1,outcome,[1],inactive
same,outcome,[2],inactive
same,outcome,[3],inactive
CNC(=O)[C@H](Cc1c[nH]c2ccccc12)NC(=O)[C@@H](CC(=O)NO)CC(C)C,outcome,[6],inactive
same,Potency,[10],inactive
Oc1cccc(O)c1O,outcome,[8],inactive
same,outcome,[9],inactive
CCCCC/C=C\C/C=C\C/C=C\CCCCC(=O)O,"viability change, negative = cytotoxic",[8],-4.69% [at 5 µM]
same,"activity change, negative = cytotoxicity",[9],-8.92% [at 5 µM]
O=C(Nc1ccc(O)cc1)c1ccccc1O,outcome,[6],inactive
CC(C)=CCC/C(C)=C/CC/C(C)=C/CC/C(C)=C/CC1=C(C)C(=O)c2ccccc2C1=O,outcome,[8],inactive
same,outcome,[9],inactive
CC[C@H]1OC(=O)[C@H](C)[C@@H](O[C@H]2C[C@@](C)(OC)[C@@H](O)[C@H](C)O2)[C@H](C)[C@@H](O[C@@H]2O[C@H](C)C[C@H](N(C)C)[C@H]2O)[C@](C)(O)C[C@@H](C)CN(C)[C@H](C)[C@@H](O)[C@]1(C)O,outcome,[6],inactive
